The full list was thinned out, with hits kept by preference.
Pf Dd2 growth: inhibitors of Plasmodium falciparum Dd2 growth; Potency, µM (series often up to 28.9 µM), actives largely listed as inhibitors; actives 4.3% (n = 120,000); P. falciparum Dd2 growth, SYBR Green, 72 h; active = well fitted inhibition curve with a large enough effect; note: nearly all actives have a fitted effect of over 65% in size
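Readout: SYBR Green fluorescence, 485 nm excitation, 535 nm emission, after ~16 h lysis at 37C. Before that, Dd2-infected red cells (2.5% hematocrit) grew 72 h with compound, 29 uM top final concentration.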
A number is an active result; 0 = inactive; [ ] = remark or other dose.

SMILES	Pf Dd2 growth
CCOC(=O)c1c(C)n(-c2ccccc2)c2ccc(OC(=O)COc3ccccc3)cc12	0
Cc1ccccc1NC(=O)Cn1c(=O)n(Cc2ccccc2)c(=O)c2c(C)c(C)sc21	0
CNC(=O)c1c(NC(=O)c2ccc(S(=O)(=O)N3CCC(C)CC3)cc2)sc2c1CCC2	0
COCCC(=O)N1CCCN(S(C)(=O)=O)C(c2ccccc2)CC(=O)NCC1 (stereo not drawn)	0
Cc1ccc(C2NC(=O)N(CC(=O)Nc3ccc(F)c(F)c3)C3=C2C(=O)OC3)cc1 (stereo not drawn)	0
COc1ccc(NC(=O)NC[C@H]2O[C@H](Cc3cc(-c4cccc(O)c4)on3)CC[C@@H]2O)cc1	0
O=C(Nc1ccc(-c2nnc3n2CCCC3)cc1)c1cccc(Cl)c1	0
O=C([C@@H]1C[C@@H](O)[C@H](O)[C@@H]2NC(=S)N(c3ccc(F)cc3)[C@@H]21)N1CCCCC1	0
CCOC(=O)c1[nH]c(C)c(CCC(=O)N2CCN(c3cc(C)ccc3C)CC2)c1C	0.63µM
O=C(NCCc1ccc(Cl)cc1)c1cc(-c2cnccc2Cl)c2cccn2n1	0
Cc1ccc([C@H]2CN(C(=O)c3[nH]nc(N)c3-c3ccccc3)C[C@@H]2N)o1	0
COC(=O)CO[C@@H]1CO[C@H]2[C@@H]1OC[C@@H]2NS(=O)(=O)c1cccc2cccnc12	0
Cc1noc(C)c1-c1cc2c(c(-c3ccccc3)c1)C(=O)N(C)C2	0
Cc1ccc(C2Cn3nnc(-c4nc(-c5cccnc5)no4)c3CO2)c(C)c1 (stereo not drawn)	0
CCn1nccc1C(=O)Nc1cccc(-c2nnc3n2CCCC3)c1	8.9µM
CCCN1CCN(CCCNC(=O)c2cc3c(s2)-c2c(C)cccc2OC3)CC1	0
COC[C@@H]1CN(C(=O)c2cc(C)cc(C)c2)C[C@H]1C(N)=O	0
O=C1NCc2ccccc2CC12CCCN2Cc1ccccc1Cl (stereo not drawn)	0
Cc1ccc(NC(=O)N2CCC3(CC2)SCC(=O)N3Cc2ccco2)cc1Cl	0
O=C(COc1ccc(Cl)cc1)Nc1cccc(-c2nnc3n2CCCC3)c1	3.2µM
O=C(c1cccc(OC(F)(F)F)c1)N1CC(CO)C2(CCNCC2)C1 (stereo not drawn)	0
CC(C)CNc1ccc2nnc(-c3ccc(F)cn3)n2n1	0
Cc1cnc(CC2CCN(S(=O)(=O)c3cn(C)cn3)C2)n1Cc1ccccc1 (stereo not drawn)	0
COc1ccccc1OCCN1C(=O)C2(CCOCC2)CC1c1nnnn1C(C)(C)C (stereo not drawn)	0
Cc1ccccc1Cn1cc(-c2ccncc2)cc1C(=O)N(C)Cc1ccco1	3.5µM
SMILES	Pf Dd2 growth
O=C1NCCOCCN(C(=O)NCCc2ccccc2)[C@@H]2CCCC[C@H]12	0
Cc1noc([C@H]2CCN(C(=O)c3ccnn3C)C[C@H]2NC(=O)C2CC2)n1	0[5.79 µM]
COCCN1CC2(CCCN(C(=O)CCc3cccc(F)c3)C2)CCC1=O (stereo not drawn)	0
Cc1cccc(OCC2(CNCc3nccs3)C[C@@H](O)[C@@H](O)C2)n1 (stereo partly drawn)	0
Cn1cc([C@@H](NC(=O)CCc2c[nH]c3ccccc23)C2CC(O)C2)cn1 (stereo partly drawn)	0
CCCc1cc(N2CCC(NCCOC(C)C)CC2)nc(C)n1	0
CNC(=O)[C@@H]1C[C@H](Oc2ccccc2)CN1C(=O)C1(C)CCCCC1	0
CCCCc1nn(CC(=O)NCC2Cc3ccccc3CN2C)c(=O)n1CC (stereo not drawn)	0
O=C(C1CC1)N1CCc2cc(Br)cc(S(=O)(=O)N3CCN(c4ccccc4)CC3)c21	0
O=C1CCN(C(=O)NCCc2ccccc2)CCCC(c2nc(-c3cccnc3)no2)CCN1 (stereo not drawn)	0
Cc1ccc(C(=O)N2CCC(N3CC(OCC4CC4)C34CCCCC4)CC2)cn1 (stereo not drawn)	0
COc1cccc(Nc2sc(C(=O)c3ccc(F)cc3)c(N)c2C(=O)NCc2ccc(Cl)cc2)c1	0
O=C(Nc1cccc(-c2nnc3n2CCCC3)c1)c1cc(C2CC2)[nH]n1	4µM
O=C(NCCc1ccccc1)N(C1CCOCC1)C1CCN(Cc2ccccc2)CC1	5.6µM
CSc1ccc(C2c3[nH]c4ccccc4c3CCN2C(=O)CCc2ccccc2)cc1 (stereo not drawn)	0
CCOC(=O)c1ccc(N2C(=O)c3[nH]nc(-c4ccc(OCC)cc4)c3C2c2ccc(OC)cc2OC)cc1 (stereo not drawn)	7.9µM
COC(=O)c1scc(-c2ccc(C)cc2)c1S(=O)(=O)Nc1cccc(Cl)c1C	0
O=C(NC1CC1)c1ccccc1OC1CN(Cc2ccc(F)cc2)C1	0
COCCCn1c(C)cnc1CC1CCNCC1	0
COc1ccc(-c2nn3c(=O)cc(CN4CCN(S(=O)(=O)c5ccc(C)cc5)CC4)nc3s2)cc1	11µM
c1ccc(Cc2nnc([C@H]3CCN(Cc4ccncc4)C3)o2)cc1	0
CC(C)(C)OC(=O)N1CCC(NC(=O)c2nc(-c3ccccc3)c3ccccn23)CC1	0
COC[C@H]1NC(=O)CC[C@H]1C(=O)Nc1ccc(N2CCOCC2)cc1	0
Cc1ccc2c(=O)c(C(=O)c3cccc(Cl)c3)cn(CC(=O)NCc3ccc(F)cc3)c2n1	0

Source: PubChem
